Experimental data reported in PubChem BioAssay (Tox21).
Values joined by “and” are separate entries in the source; they are usually repeats but may differ in a detail not shown here. Equal entries are not always repeated. Results filed as inconclusive are left out. Where a call stands in place of a potency, no number is given. The source holds several records for some structures; these can differ, active in one and inactive in another. Active and inactive are the calls of the source. Unless noted, calls come from the whole dose curve; as a rule, active = well fitted curve in the direction sought with a large enough effect in the repeat runs; inconclusive = weak or mixed curves; inactive = no such curve, though single readings can be large; an effect the other way counts as inactive or inconclusive.

Tests used:
[1] = A CellTox Green Cytotoxicity Assay to monitor cytotoxicity in HEK293 cells - 32 hour (AID 1224881); note: nearly all actives have a fitted effect of over 40% in size
How it was run: (§1)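 Nonlytic real-time cytotoxicity: HEK293 + CellTox Green reagent plated, 5 h preincubation, pintool compound addition (23 nL in DMSO), 37 C for 40 h, fluorescence measured at successive time points.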

[2] = A CellTox Green Cytotoxicity Assay to monitor cytotoxicity in HepG2 cells - 0 hour (AID 1224882); note: nearly all actives have a fitted effect of over 35% in size
How it was run: (§2)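 Read-out is fluorescence of a cyanine dye excluded from live cells that stains DNA of dead HepG2 cells, with signal proportional to cytotoxicity. Plates were read at 0, 8, 16, 24, 32 and 40 h after compound addition.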

[3] = A CellTox Green Cytotoxicity Assay to monitor cytotoxicity in HepG2 cells - 32 hour (AID 1224883); note: nearly all actives have a fitted effect of over 50% in size
How it was run: as §2

[4] = A CellTox Green Cytotoxicity Assay to monitor cytotoxicity in HEK293 cells - 8 hour (AID 1224884); note: nearly all actives have a fitted effect of over 35% in size; note: potency is the fitted concentration of half-maximal effect
How it was run: as §1

[5] = qHTS RealTime-Glo MT Cell Viability Assay in HepG2 cells - 16 hour (AID 1224885); note: nearly all actives have a fitted effect of over 50% in size
How it was run: (§3)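 Cells + NanoLuc/prosubstrate dispensed (600 cells/well) → 5 h at 37 C/5% CO2 → compounds in DMSO transferred → 40 h incubation at 37 C, luminescence read at 0, 8, 16, 24, 32, 40 h.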

[6] = qHTS RealTime-Glo MT Cell Viability Assay in HEK293 cells - 24 hour (AID 1224886); note: nearly all actives have a fitted effect of over 50% in size; note: potency is the fitted concentration of half-maximal effect
How it was run: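 Tox21 10K qHTS, HEK293, 600 cells/well, RealTime-Glo reagent co-dispensed with cells; 5 h preincubation, compound by pintool, 37 C, luminescence at 0–40 h.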

[7] = qHTS RealTime-Glo MT Cell Viability Assay in HEK293 cells - 8 hour (AID 1224887); note: top concentration of the series differs between compounds; nearly all actives have a fitted effect of over 50% in size
How it was run: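 Cells were seeded together with NanoLuc luciferase and a prosubstrate that viable cells reduce to a luciferase substrate. After a 5 h incubation at 37 C/5% CO2, compounds were added and luminescence was measured repeatedly during 40 h of treatment.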

[8] = A CellTox Green Cytotoxicity Assay to monitor cytotoxicity in HEK293 cells - 16 hour (AID 1224888); note: nearly all actives have a fitted effect of over 35% in size
How it was run: as §1

[9] = qHTS RealTime-Glo MT Cell Viability Assay in HepG2 cells - 0 hour (AID 1224889); note: nearly all actives have a fitted effect of over 50% in size
How it was run: as §3

[10] = A CellTox Green Cytotoxicity Assay to monitor cytotoxicity in HepG2 cells - 8 hour (AID 1224890); note: nearly all actives have a fitted effect of over 45% in size
How it was run: as §2

[11] = qHTS assay to identify small molecule antagonists of the estrogen receptor alpha (ER-alpha) signaling pathway using the BG1 cell line in the presence of 0.1 nM 17-beta-estradiol - cell viability counter screen (AID 1259241); note: nearly all actives have a fitted effect of over 40% in size
How it was run: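 Measures cytotoxicity alongside the ER-alpha antagonist readout: VM7Luc4E2 cells, charcoal-stripped serum, 0.1 nM 17beta-estradiol final, 22 hr compound incubation at 37C, CellTiter-Fluor fluorescence.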

[12] = qHTS assay to identify small molecule HDAC inhibitors (AID 1259364); note: top concentration of the series differs between compounds; nearly all actives have a fitted effect of over 45% in size
How it was run: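 Luminescence from a cell-permeant luminogenic class I/II HDAC substrate reports endogenous deacetylase activity in intact HCT-116 cells treated with compounds for 2 h.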

[13] = qHTS assay to identify small molecule HDAC inhibitors - cell viability counter screen (AID 1259365)
How it was run: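 Following a 2hr exposure of overnight-plated wild-type HCT-116 cells to DMSO-delivered compounds, CellTiter-Glo was added and luminescence recorded after 30min at room temperature.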

[14] = qHTS assay to identify small molecule agonists of the sonic hedgehog signaling (Shh) pathway - cell viability counter screen (AID 1259366); note: nearly all actives have a fitted effect of over 50% in size
How it was run: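 After a 4hr attachment at 37C, NIH/3T3 cells bearing an integrated Gli1-driven luciferase reporter were dosed with compounds. Treatment lasted 24hr, with the final hour including CellTiter-Fluor for a fluorescence viability measurement.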

[15] = qHTS assay to identify small molecule antagonists of the sonic hedgehog signaling (Shh) pathway - cell viability counter screen (AID 1259367); note: nearly all actives have a fitted effect of over 55% in size; note: potency is the fitted concentration of half-maximal effect
How it was run: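 NIH/3T3-derived Gli1-Luc reporter cells (2,000 per well) rested 4 hr at 37 C, then received DMSO compounds plus conditioned medium. After 23 hr of treatment, CellTiter-Fluor was added for 1 hr at 37C and fluorescence read.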

[16] = qHTS assay to identify small molecule agonists of the sonic hedgehog signaling (Shh) pathway (AID 1259368; calls by dose curve;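 note: NIH/3T3-derived 3T3Gli1-Luc cells carrying a stable Gli1-driven firefly luciferase reporter; series mostly up to about 92 µM; nearly all actives have a fitted effect of over 15% in size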)
How it was run: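 3T3Gli1-Luc (NIH/3T3 clone, stable Gli1-Luc); 4 hr pre-incubation, then cpd in DMSO 24 hr, 37 C/5% CO2; luciferase reagent 30 min RT; luminescence.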

[17] = qHTS assay to identify small molecule phospholipidosis (PLD) inducers (AID 1259344; active = well fitted curve in the direction sought with a large enough effect; an effect the other way counts as inactive or inconclusive)
How it was run: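 HepG2 cells on collagen I, attached 4 h at 37 C, were co-treated with compound and LipidTOX Red dye for 24 h at 37 C, then fixed with paraformaldehyde plus Hoechst 33342 and imaged by high-content microscopy for phospholipid accumulation.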

[18] = molecular target: Estrogen receptor (Homo sapiens) (UniProt P03372); test: qHTS assay to identify small molecule antagonists of the estrogen receptor alpha (ER-alpha) signaling pathway using the BG1 cell line in the presence of 0.1 nM 17-beta-estradiol (AID 1259244); note: nearly all actives have a fitted effect of over 50% in size
Estrogen receptor (Homo sapiens), sequence (P03372 whole entry, looked up): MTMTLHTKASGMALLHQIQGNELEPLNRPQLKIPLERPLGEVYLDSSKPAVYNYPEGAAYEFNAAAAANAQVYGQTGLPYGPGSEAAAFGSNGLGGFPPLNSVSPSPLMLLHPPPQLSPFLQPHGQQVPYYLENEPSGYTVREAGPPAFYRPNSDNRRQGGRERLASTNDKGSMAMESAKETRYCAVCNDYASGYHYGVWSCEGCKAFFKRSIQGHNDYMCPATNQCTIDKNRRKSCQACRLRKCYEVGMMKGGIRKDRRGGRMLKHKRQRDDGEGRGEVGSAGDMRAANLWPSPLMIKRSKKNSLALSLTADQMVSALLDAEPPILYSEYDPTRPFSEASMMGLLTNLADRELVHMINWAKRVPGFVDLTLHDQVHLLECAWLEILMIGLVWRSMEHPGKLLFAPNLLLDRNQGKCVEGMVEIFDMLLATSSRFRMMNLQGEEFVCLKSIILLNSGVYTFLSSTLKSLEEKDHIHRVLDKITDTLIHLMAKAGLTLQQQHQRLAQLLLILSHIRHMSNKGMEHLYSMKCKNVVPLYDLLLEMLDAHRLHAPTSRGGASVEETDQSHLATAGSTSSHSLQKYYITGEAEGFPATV
How it was run: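 Cells: VM7Luc4E2, endogenous ER-alpha, 4x ERE-luc stable. Pre-culture 5 d, phenol red-free, charcoal-stripped FBS. Plated 24 h, compound + E2 0.1 nM final, 22 h 37C/5% CO2. Readout ONE-Glo luminescence.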

[19] = qHTS assay to identify small molecule antagonists of the androgen receptor (AR) signaling pathway using the MDA cell line in the presence of 0.5 nM R1881 - cell viability counter screen (AID 1259242); note: nearly all actives have a fitted effect of over 45% in size
How it was run: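 Counter screen for cytotoxicity run in the same wells as the AR antagonist reporter screen: MDA-kb2 cells were treated 16 hr with test compounds and 0.5 nM R1881, then live-cell protease activity was measured by fluorescence.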

SMILES | Potency [1] | Potency [2] | Potency [3] | Potency [4] | Potency [5] | Potency [6] | Potency [7] | Potency [8] | Potency [9] | Potency [10] | Potency [11] | Potency [12] | Potency [13] | Potency [14] | Potency [15] | Potency [16] | outcome [17] | Potency [18] | Potency [19]
CCCCCC(C)=O | inactive | inactive | inactive | inactive | inactive | inactive | inactive | inactive | inactive | inactive | inactive | inactive | inactive | inactive | inactive and 54.5 µM (active) | inactive | – | – | –
CC(COCC(C)OC(=O)c1ccccc1)OC(=O)c1ccccc1 (centres undefined) | inactive | inactive | inactive | inactive | inactive | – | – | inactive | inactive | inactive | inactive | inactive | inactive | inactive | inactive | inactive | – | – | –
Clc1cccc(Cl)c1NC1=NCCN1 | inactive | inactive | inactive | inactive | inactive | inactive | inactive | inactive | inactive | inactive | inactive | inactive | inactive | inactive | inactive | inactive | inactive | – | –
Nc1cccc(C(F)(F)F)c1 | inactive | inactive | inactive | 40.1 µM (active) and inactive | inactive | inactive | inactive | inactive | inactive | inactive | inactive | inactive | inactive | inactive | inactive | inactive | – | inactive | –
COc1ccc(N)c(OC)c1 | inactive | inactive | inactive | inactive | inactive | inactive | inactive | inactive | inactive | inactive | inactive | inactive | inactive | inactive | – | inactive | – | inactive | –
CC(=O)C(C)C | inactive | inactive | inactive | inactive | inactive | inactive | inactive | inactive | inactive | inactive | inactive | inactive | inactive | inactive | inactive | inactive | – | inactive | –
O=C1CCCCCCCCCCC1 | – | inactive | inactive | inactive | inactive | inactive | inactive | inactive | inactive | inactive | inactive | inactive | inactive | inactive | inactive | inactive | – | inactive | –
CC[N+](CC)(CC(=O)Nc1c(C)cccc1C)Cc1ccccc1 | inactive | inactive | inactive | inactive | inactive | inactive | inactive | inactive | inactive | inactive | inactive | inactive | inactive | inactive | inactive | inactive | inactive | – | –
Cc1ccc([N+](=O)[O-])cc1N | inactive | inactive | inactive | inactive | inactive | inactive | inactive | inactive | inactive | inactive | inactive | inactive | inactive | inactive | inactive | inactive | – | inactive | –
CC(=O)OC(C)(C)C1CC=C(C)CC1 (centres undefined) | inactive | inactive | inactive | inactive | inactive | inactive | inactive | inactive | inactive | inactive | inactive | inactive | inactive | inactive | inactive | inactive | – | inactive | –
Oc1ccc(Cc2ccccc2O)cc1 | inactive | inactive | inactive | inactive | inactive | 12.3 µM (active) | – | inactive | inactive | inactive | inactive | inactive | inactive | inactive | inactive | inactive | – | inactive | inactive
O=Cc1ccc(CO)o1 | inactive | inactive | inactive | inactive | inactive | inactive | inactive | inactive | inactive | inactive | inactive | inactive | inactive | inactive | inactive | inactive | – | inactive | –
CC1(C)[C@@H](O[C@H]2O[C@H](C(=O)O)[C@@H](O)[C@H](O)[C@H]2O[C@@H]2O[C@H](C(=O)O)[C@@H](O)[C@H](O)[C@H]2O)CC[C@]2(C)[C@H]3C(=O)C=C4[C@@H]5C[C@@](C)(C(=O)O)CC[C@]5(C)CC[C@@]4(C)[C@]3(C)CC[C@@H]12 | inactive | inactive | inactive | inactive | inactive | inactive | inactive | inactive | – | inactive | inactive | inactive | inactive | inactive | inactive | inactive | inactive | – | –
CCOC(=O)c1ccc(O)cc1 | inactive | inactive | inactive | inactive | inactive | inactive | inactive | inactive | inactive | inactive | inactive | inactive | inactive | inactive | inactive | inactive | inactive | inactive | –
COc1ccccc1[N+](=O)[O-] | inactive | inactive | inactive | inactive | inactive | inactive | inactive | inactive | inactive | inactive | inactive | inactive | inactive | inactive | inactive | inactive | – | – | –
Brc1ccc(Oc2ccc(Br)cc2)cc1 | inactive | inactive | inactive | inactive | inactive | inactive | inactive | inactive | inactive | inactive | inactive | inactive | inactive | inactive | inactive | inactive | – | – | –
